Results on 95 molecules are retold here after PubChem BioAssay AID778 (Sanford-Burnham Center for Chemical Genomics, 2007).

As usually defined, the inhibition is the relative decrease from the control value, in per cent.

Among all 96,000 compounds or so, about 20,000 (21%) were called active.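 The calls were made as follows: active = CYP2C19 inhibition above a set limit at 5 µM in the primary screen (cut at about 50% in these data); inactive = the rest.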 Only a sample is shown.

For this assay, the target named is Cytochrome P450 2C19 (Homo sapiens) (UniProt P33261). Nature of the assay: blockers of cytochrome P450 2C19 activity – biochemical, luminescence, ADME assay, primary screen (AID 778).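 Also: plate controls were negative control wells for no effect and 2.5 mM tranylcypromine positive control for full effect.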 The settings on record: CYP2C19 Supersomes, luciferin-H EGE luminescence, 30 min; at 5 µM; hits give high values.
Sequence of Cytochrome P450 2C19 (Homo sapiens) (P33261 whole entry, looked up): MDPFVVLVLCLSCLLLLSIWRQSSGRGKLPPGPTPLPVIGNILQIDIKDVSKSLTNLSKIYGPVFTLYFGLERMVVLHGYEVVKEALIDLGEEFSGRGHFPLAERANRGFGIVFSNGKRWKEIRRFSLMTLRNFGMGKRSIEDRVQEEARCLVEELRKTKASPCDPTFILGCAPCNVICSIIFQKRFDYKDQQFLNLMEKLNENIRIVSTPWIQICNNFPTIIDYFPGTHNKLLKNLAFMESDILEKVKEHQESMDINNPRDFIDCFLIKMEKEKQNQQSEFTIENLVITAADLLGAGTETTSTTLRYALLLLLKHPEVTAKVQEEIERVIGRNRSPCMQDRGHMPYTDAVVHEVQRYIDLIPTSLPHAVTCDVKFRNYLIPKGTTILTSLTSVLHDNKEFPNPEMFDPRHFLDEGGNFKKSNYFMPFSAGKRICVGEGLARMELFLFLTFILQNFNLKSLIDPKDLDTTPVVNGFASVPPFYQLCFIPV
As for `CCOC(=O)CN1C(=O)C(=O)c2cc(C)ccc21`, the inhibition was -2.2% (inactive).
As for `CCOCCCNC(=O)C(NC(=O)CNC(=O)c1ccccc1)c1ccc(C)cc1` (stereo not given), the inhibition is -8.2% (inactive).
With `CCOc1c2ccc(C(=O)NCc3ccc4c(c3)OCO4)cc2nn1C`, the inhibition was 31.5% (inactive).
Turning to `CCOc1ccc(C(=O)NCCCN2CCCC2=O)cc1`, the inhibition is 15.8% (inactive).
The same measure for `CC(c1ccccc1)n1c(NCCCn2ccnc2)nc2c1c(=O)[nH]c(=O)n2C` (stereo not given): 55.9% (active); for `C/C(N)=C(\C#N)C(=O)NCCc1ccccn1`: -6.3% (inactive); for `CCC(c1nnnn1Cc1ccco1)N(CCc1ccccc1)Cc1cc2ccc(OC)cc2[nH]c1=O` (stereo not given): 92.2% (active).
`Cc1ccc(C2CC(c3cccc(C)c3)n3nc(N)nc3N2)cc1` (stereo not given): the inhibition is 45.1% (inactive).
The result for `COc1cccc(N2C(=O)C3CCCN3C2c2ccc(F)cc2)c1` (stereo not given) reads -0.1% (inactive); that for `Oc1ccc(/C=N/NC2=NCCCCC2)c(O)c1`, 13.9% (inactive).
`Cc1ccc(S(=O)(=O)Nc2ccccc2CNc2c(C)n(C)n(-c3ccccc3)c2=O)cc1`: the inhibition was 95.6% (active).
The same measure for `FC(F)(F)c1cc(-c2ccco2)nc(N2CCOCC2)n1`: -16.1% (inactive).
Turning to `CCCC(=O)Nc1ccc2c(c1)nc1n2CCSC1`, the inhibition is -2.8% (inactive).
The result for `C#CCNc1nc(C(C)C)nc2c1nnn2Cc1ccccc1F` reads 37.3% (inactive); that for `CCOc1ccc(OCC)c(-c2c(=O)n(OCc3ccc(Cl)cc3)c3ccccc3[n+]2[O-])c1`, 76.2% (active).
For the molecule `O=C(NC(=O)c1ccc(Cl)c(Cl)c1)OC1CCS(=O)(=O)C1` (stereo not given), the inhibition is -14.2% (inactive).
For the molecule `Cc1c(Nc2nc3ccccc3nc2NS(=O)(=O)c2cccs2)c(=O)n(-c2ccccc2)n1C`, the inhibition is 1% (inactive).
The same measure for `CCCCOC(=O)CNc1nnc(SCC(=O)OCC)[nH]c1=O`: -15.4% (inactive).
Take `CCCCc1nnc(NC(=O)CS(=O)(=O)Cc2ccccc2)s1`: the inhibition is 8% (inactive).
Turning to `CN(c1ccccc1)c1ccc(/C=c2\s/c(=C(/C#N)C(=O)C(C)(C)C)n(Cc3ccco3)c2=O)cc1`, the inhibition is 5.4% (inactive).
For the molecule `CCN(CC)CCN1C(=O)C(=O)/C(=C(/O)c2ccc(OC)c(OC)c2)C1c1ccccn1` (stereo not given), the inhibition is -1.7% (inactive).
The result for `COC(=O)c1ccc(C2C(Oc3ccccc3C)C(=O)N2CCc2ccc(OC)c(OC)c2)cc1` (stereo not given) reads 65.2% (active); that for `CCC(=NC1CC(C)(C)NC(C)(C)C1)C1=C(O)CC(C)(C)CC1=O`, 3.6% (inactive); that for `Cc1ccc(C(=O)NC2CC(C)(C)NC(C)(C)C2)c(C)c1`, -14.1% (inactive).
The result for `Cc1ccsc1-c1nc(CSCC(=O)NCCN2CCCC2)c(C)o1` reads 1.6% (inactive).
The result for `O=C(O)CCCC(=O)Nc1ccccc1-n1ccnc1` reads -4.7% (inactive); that for `CSc1ccc(S(=O)(=O)NCc2ccc(Cl)cc2)cc1`, 78.2% (active); that for `CCC(C)c1ccc(O)c(/C=N/O)c1` (stereo not given), -21.8% (inactive).
`Cc1nn(Cc2ccc(Cl)c(Cl)c2)c(C)c1NC(=O)c1cc(C2CC2)on1`: the inhibition is 95% (active).
`Cc1ccc2[nH]c(=O)c(CN(CCCN(C)C)C(=O)Nc3cccc(Cl)c3)cc2c1`: the inhibition is -4.4% (inactive).
The same measure for `COc1ccc2[nH]c3ccc(OC)cc3c2c1`: 29.9% (inactive); for `C=CCn1c(=O)c2ccccc2n2c(SCC(=O)N3CCCc4ccccc43)nnc12`: 36.5% (inactive); for `O=S(=O)(N1CCCCC1)N1CCNCC1`: -28.7% (inactive).
Take `Cc1ccccc1N/N=C/c1ccc(N2CCOCC2)cc1`: the inhibition was 23.7% (inactive).
The result for `Cc1cc(SCC(=O)c2ccccc2)nc(SCC(=O)c2ccccc2)n1` reads 53.4% (active).
The result for `CSc1nnc2c(n1)OC(c1ccsc1)N(C(C)=O)c1ccccc1-2` (stereo not given) reads 5.9% (inactive).
The same measure for `CCn1c(C)nc2c1C(=O)c1ccccc1C2=O`: -8.5% (inactive).
`CN(C)CCNC(=O)C(C(=O)c1ccccc1)n1ccccc1=O` (stereo not given): the inhibition is -10.3% (inactive).
Turning to `CCN(CC)c1ccc(C2C3CCCCC3(O)CCN2CC(=O)Nc2ccccc2)cc1` (stereo not given), the inhibition is 21.9% (inactive).
The result for `Cc1nn(-c2ccccc2)c2[nH]c(C(F)(F)F)cc(=O)c12` reads -2.2% (inactive); that for `C=CCn1c(SCC(=O)c2c(N)n(C)c(=O)n(C)c2=O)nc2sc(CC)cc2c1=O`, 1.3% (inactive).
The same measure for `CC(c1ccco1)N(C(=O)Nc1ccccc1)C1CCCCC1` (stereo not given): 76.2% (active).
The same measure for `Cc1ccc(N(CC(=O)Nc2cc(C)cc(C)c2)S(=O)(=O)c2cccc3nonc23)cc1`: 14.2% (inactive).
`N/C(=N\OC(=O)c1cc(-c2ccccc2)nc2ccccc12)c1ccncc1`: the inhibition was 29.8% (inactive).
The result for `Cc1nn(-c2ccccc2)c2c1C(=O)NC(=O)C(C)(C)C2` reads 28% (inactive); that for `O=C(CN1CCN(S(=O)(=O)c2ccc3ccccc3c2)CC1)NC(=O)NC1CCCCC1`, 73.3% (active); that for `CC1CC(c2ccccc2)n2nc(NC(=O)c3cccs3)nc2N1` (stereo not given), 7.3% (inactive).
The result for `COC(=O)CSc1snnc1-c1ccc(Cl)c(Cl)c1` reads 44.8% (inactive); that for `C=CCSc1nc2c(c(=O)[nH]1)C(C(C)C)C(C#N)=C(N)O2` (stereo not given), -15.8% (inactive).
Turning to `CC1=NN(C(C)C)C(=O)C1`, the inhibition was -6.9% (inactive).
As to `CCOC(=O)c1cccc(NC(=O)CCn2nnc3ccccc32)c1`, the inhibition is 23.3% (inactive).
The same measure for `CCOC(=O)c1cc2sccc2n1Cc1ccc(C#N)cc1`: 96.9% (active); for `Cc1ccc2nc(SCc3nnc(-c4ccccc4[N+](=O)[O-])o3)c(C#N)cc2c1`: 17.1% (inactive); for `O=c1c2c(nc3nc[nH]n13)CCC2`: -17.9% (inactive).
With `Cc1cc(C(F)(F)F)nn1-c1nc(-c2ccco2)cc(C(F)(F)F)n1`, the inhibition was 2.2% (inactive).
The same measure for `COc1ccc(N2CC(C)Cn3c2nc2c3c(=O)n(Cc3ccccc3F)c(=O)n2C)c(OC)c1` (stereo not given): -10.2% (inactive).
Regarding `Cc1ccc(S(=O)(=O)Nc2nc3ccccc3nc2N2CCc3ccccc3C2)cc1`, the inhibition was 40.6% (inactive).
Regarding `CC1(N2CCOCC2)CC2(O)C(=[N+]1[O-])CCc1nonc12` (stereo not given), the inhibition is 21.6% (inactive).
The same measure for `Cc1cccc(CCNS(=O)(=O)c2ccc(S(=O)(=O)NC3CCCC3)cc2)c1`: 67.1% (active); for `Cc1nnc(SCC(=O)NC(=O)NC2CCCC2)n1N`: 3.5% (inactive); for `Cc1nc2ccc(S(=O)(=O)NCC(=O)NCCN3CCCCC3C)cc2s1` (stereo not given): 5.2% (inactive).
Turning to `CC1=C(C)CC(C(=O)NNC(=O)c2ccccc2O)C(C(=O)O)C1` (stereo not given), the inhibition was -7.2% (inactive).
The same measure for `COCCNC(=O)C(c1ccc(C)o1)N(Cc1cccs1)C(=O)c1snc(C(N)=O)c1N` (stereo not given): 2.1% (inactive); for `O=S(=O)(NCc1cccnc1)c1ccc(Cl)nc1`: 13.3% (inactive).
The same measure for `CCCOc1ccccc1-c1nc(SCCC(=O)O)n[nH]1`: -4.6% (inactive).
Consider `CCOC(=O)c1c(NC(=O)CCl)sc(C(=O)N(CC)CC)c1C`, for which the inhibition was 56.1% (active).
The result for `Cc1cc(N2CCN(Cc3ccc4c(c3)OCO4)CC2)n2ncnc2n1` reads 8.7% (inactive); that for `COc1cccc2c1OCC1COc3c(c(=O)n(C)c(=O)n3C)C21` (stereo not given), -1% (inactive); that for `Cc1cc(S(=O)(=O)NC2CCCCC2)ccc1OCC(=O)NCc1cccnc1`, 20.8% (inactive).
For the molecule `CCn1c(SCC(=O)Nc2cccc(F)c2)nnc1-c1cc2cc(Br)ccc2o1`, the inhibition was 7.3% (inactive).
The same measure for `Cc1cc(NS(=O)(=O)c2ccccc2)no1`: -16.4% (inactive).
The result for `CCN1CCc2c(C#N)c(NCc3ccccc3)nc(NCCO)c2C1` reads 9% (inactive).
On to `Cc1nnc(NC2=NCCCCC2)o1`, for which the inhibition is -3.5% (inactive).
Take `COc1ccc(-c2cc(C(=O)NCc3ccco3)no2)cc1OC`: the inhibition was -19.3% (inactive).
The same measure for `CCc1cc2c(=O)c(-c3ccon3)c(N)oc2cc1OC`: 1.3% (inactive); for `CCCOc1cccc(C(=O)Nc2nnn(CCC)n2)c1`: 57.8% (active); for `Cc1cc(N(C)C)cc(C)[n+]1[O-]`: -6.3% (inactive).
The same measure for `COc1ccc(Cl)cc1S(=O)(=O)Nc1cccc(C(=O)O)c1`: 13.4% (inactive); for `O=C(COC(=O)c1ccccc1NC(=O)c1ccco1)Nc1ccc2c(c1)OC(F)(F)O2`: 57.4% (active); for `Cc1ccnc(-n2sc3ccccc3c2=O)n1`: 9.8% (inactive).
The same measure for `C[N+]1(CCNC(=O)/C=N/O)CCCCC1`: 3.7% (inactive); for `COc1cccc(/C=N/NC(=O)c2cccc([N+](=O)[O-])c2)c1OS(=O)(=O)c1ccc(C)cc1`: 1.4% (inactive); for `N#Cc1c(NC(=O)CSc2nc3ccccc3c(=O)n2Cc2ccco2)sc2c1CCCC2`: -5.2% (inactive).
For the molecule `CCN(CC(=O)Nc1ccc2c(c1)OCCO2)Cc1cc(=O)oc2cc(C)c(C)cc12`, the inhibition was 88.4% (active).
The same measure for `CC1(C)NC(=O)N(CCCCSc2ccc(Cl)cc2)C1=O`: 87.5% (active); for `CCOc1ccc(C(O)Cn2c(=N)n(CCN3CCCCC3)c3ccccc32)cc1` (stereo not given): 9.8% (inactive).
The same measure for `CC(=O)OC(C(=O)NCCc1ccccc1)c1cccnc1` (stereo not given): 0% (inactive).
`COC(=O)c1cc(OC)c(OC)cc1NC(=O)C1CCCO1` (stereo not given): the inhibition was 23.5% (inactive).
The result for `O=C(CN1C(=O)CSc2ncccc21)N1CCOCC1` reads 13% (inactive).
For the molecule `Cc1c(Br)cc(C(=O)N2CCCCCC2)c(C)c1C`, the inhibition was 96% (active).
Take `CC(C)c1ccc(N2CC(C(=O)Nc3nccs3)CC2=O)cc1` (stereo not given): the inhibition was 59.1% (active).
The result for `O=c1[nH]c2c(c(=O)n1Cc1ccccc1)CCC2` reads -3.7% (inactive); that for `O=C(COc1ccccc1Cl)Nn1cnnc1`, 41.3% (inactive); that for `CCC(=O)Nc1ccccc1N1CCN(S(C)(=O)=O)CC1`, 10.6% (inactive).
As to `CCOc1ccc(N=Cc2c(O)n(-c3cccc(C)n3)c(=O)c3ccccc23)cc1`, the inhibition is 23.6% (inactive).
